From PubChem BioAssay AID1159580 (chemical genetic matrix, 2015)
In all, about 5,500 compounds went through this assay and about 2,000 (36%) were called active. About 18% were inconclusive and are not listed. Rule as the data show it: active = normalized growth mostly below about 0.91 (no sharp cut-off); inconclusive = no clear call, values can overlap the other calls; inactive = mostly above about 0.92. Some of the results follow.

Assay: chemical genetic growth profiling, strain panel (AID 1159580);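 also: tested at 20 µM; growth read once vehicle control cultures reached saturation at 30 °C; 1 = growth at the plate median or of vehicle wells; lower values mean less growth of the strain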
Conditions: S. cerevisiae deletion strains, growth OD

Measured: normalized growth

CC1(C)O[C@@H]2CC3C4CCC5=CC(=O)C=C[C@]5(C)C4[C@@H](O)C[C@]3(C)[C@]2(C(=O)CO)O1 (stereo not given in full)
inactive: locus YAL021C, strain ccr4, active compounds read low 1.01 | locus YAL026C, strain drs2, active compounds read low 1.01 | locus YAL030W, strain snc1, active compounds read low 1.01 | locus YBL061C, strain skt5, active compounds read low 1 | locus YBR009C, strain hhf1, active compounds read low 1.01 | locus YBR023C, strain chs3, active compounds read low 1 | locus YBR171W, strain sec66, active compounds read low 0.994 | locus YBR231C, strain swc5, active compounds read low 1.01 | locus YBR279W, strain paf1, active compounds read low 1.01 | locus YCL011C, strain gbp2, active compounds read low 1 | locus YCL016C, strain dcc1, active compounds read low 1.01 | locus YCL061C, strain MRC1, active compounds read low 0.999 | locus YCL069W, strain vba3, active compounds read low 0.995 | locus YCR088W, strain abp1, active compounds read low 0.993 | locus YDL005C, strain med2, active compounds read low 0.999 | locus YDL040C, strain nat1, active compounds read low 1 | locus YDR001C, strain nth1, active compounds read low 0.999 | locus YDR069C, strain doa4, active compounds read low 1 | locus YDR137W, strain rgp1, active compounds read low 0.998 | locus YDR159W, strain sac3, active compounds read low 1.02 | locus YDR195W, strain ref2 1 | locus YDR297W, strain sur2, active compounds read low 1 | locus YDR334W, strain swr1, active compounds read low 1.01 | locus YDR335W, strain msn5, active compounds read low 1.01 | locus YDR392W, strain spt3, active compounds read low 0.983 | locus YEL003W, strain gim4, active compounds read low 1.01 | locus YEL037C, strain rad23, active compounds read low 0.994 | locus YEL061C, strain CIN8 (second series), active compounds read low 1 | locus YER015W, strain faa2, active compounds read low 1.01 | locus YER016W, strain bim1, active compounds read low 0.995 | locus YER111C, strain swi4, active compounds read low 1 | locus YER155C, strain BEM2 (second series), active compounds read low 0.984 | locus YFR010W, strain ubp6, active compounds read low 0.996 | locus YGL167C, strain pmr1, active compounds read low 1.01 | locus YGL173C, strain kem1, active compounds read low 1.01 | locus YGL227W, strain vid30, active compounds read low 0.998 | locus YGL240W, strain doc1, active compounds read low 1.01 | locus YGL253W, strain hxk2, active compounds read low 1 | locus YHR013C, strain ard1, active compounds read low 1.02 | locus YHR027C, strain rpn1, active compounds read low 1.01 | locus YHR030C, strain SLT2, active compounds read low 0.988 | locus YHR079C, strain IRE1, active compounds read low 0.974 | locus YHR142W, strain chs7, active compounds read low 1.01 | locus YJL092W, strain hpr5, active compounds read low 0.997 | locus YJL095W, strain BCK1 (second series), active compounds read low 1.01 | locus YJL095W, strain BCK1, active compounds read low 0.985 | locus YJL115W, strain asf1, active compounds read low 1 | locus YJL129C, strain trk1, active compounds read low 1.03 | locus YJL154C, strain vps35, active compounds read low 0.996 | locus YJL164C, strain tpk1, active compounds read low 1.01 | locus YJL166W, strain qcr8, active compounds read low 1.01 | locus YJL187C, strain SWE1, active compounds read low 1 | locus YJR066W, strain TOR1, active compounds read low 0.95 | locus YKL160W, strain elf1, active compounds read low 1.02 | locus YKR026C, strain gcn3, active compounds read low 0.982 | locus YKR091W, strain srl3, active compounds read low 1.01 | locus YLL001W, strain dnm1, active compounds read low 1 | locus YLL026W, active compounds read low 1 | locus YLL041C, strain sdh2, active compounds read low 1 | locus YLR027C, strain aat2, active compounds read low 1.01 | locus YLR113W, strain HOG1, active compounds read low 0.963 | locus YLR221C, strain rsa3, active compounds read low 1.01 | locus YLR258W, strain gsy2, active compounds read low 1 | locus YLR262C, strain YPT6 (second series), active compounds read low 1.01 | locus YLR320W, strain mms22, active compounds read low 1.01 | locus YLR342W, strain FKS1, active compounds read low 1.02 | locus YLR357W, strain rsc2, active compounds read low 0.976 | locus YLR370C, strain arc18, active compounds read low 1.01 | locus YLR384C, strain iki3, active compounds read low 1.01 | locus YML120C, strain ndi1, active compounds read low 1.01 | locus YMR058W, strain fet3, active compounds read low 1.02 | locus YMR125W, strain sto1, active compounds read low 0.992 | locus YMR129W, active compounds read low 1.01 | locus YMR205C, strain PFK2, active compounds read low 0.978 | locus YMR231W, strain pep5, active compounds read low 1 | locus YNL071W, strain lat1, active compounds read low 0.998 | locus YNL183C, strain NPR1, active compounds read low 0.918 | locus YNL209W, strain ssb2, active compounds read low 1.02 | locus YNL248C, strain rpa49, active compounds read low 1.01 | locus YNL322C, strain KRE1 (second series), active compounds read low 0.998 | locus YNR049C, strain mso1, active compounds read low 1.01 | locus YOR001W, strain rrp6, active compounds read low 1.01 | locus YOR070C, strain gyp1, active compounds read low 1 | locus YOR080W, strain dia2, active compounds read low 1 | locus YOR083W, strain WHI5, active compounds read low 1.02 | locus YOR106W, strain vam3, active compounds read low 1 | locus YOR231W, strain MKK1, active compounds read low 0.983 | locus YOR265W, strain rbl2, active compounds read low 1.01 | locus YOR270C, strain vph1, active compounds read low 1.03 | locus YOR290C, strain snf2, active compounds read low 1.01 | locus YPL051W, strain arl3, active compounds read low 1 | locus YPL078C, strain atp4, active compounds read low 0.995 | locus YPL106C, strain sse1, active compounds read low 0.998 | locus YPL240C, strain hsp82, active compounds read low 1 | locus YPL256C, strain CLN2, active compounds read low 0.996
